The results in this text go back to PubChem BioAssay (NCATS).

Structures are written as SMILES. Records with an inconclusive call do not appear. Values without a mark were called inactive. Calls of active or inactive are those of the source. Calls follow the shape of the full dose curve.
% is scaled to controls: 0 for no effect and ±100 for the full control effect; potency is read from the fitted curve at half-maximal effect.

The nature of this experiment: qHTS assay for small molecule disruptors of the mitochondrial membrane potential - 1 hr assay (AID 651754). Also: nearly all actives have a fitted effect of over 35% in size. The settings on record: series mostly up to 92.2 µM; ratio change, negative = depolarisation: at the top concentration. The text has this: National Center for Advancing Translational Sciences [NCATS]
NIH Chemical Genomics Center [NCGC]
National Institutes of Environmental Health Sciences [NIEHS]
National Toxicology Program [NTP]
Mitochondrial membrane potential (MMP), one of the parameters for mitochondrial function, is generated by mitochondrial electron transport chain that creates an electrochemical gradient by a series of redox reactions. This gradient drives the synthesis of ATP, a crucial molecule for various cellular processes. Measuring MMP in living cells is commonly used to assess the effect of chemicals on mitochondrial function. […] The dye accumulates in the mitochondria of healthy cells as aggregates, with red fluorescence. The mitochondrial potential collapses and the dye can no longer accumulate in the mitochondria and remains in the cytoplasm in monomers, with green fluorescence.
2,000 HepG2 cells in 5 uL/well were dispensed into black, clear-bottom 1536-well plates using a Multidrop Combi (Thermo Scientific) dispenser. The assay plates were incubated overnight at 37C to allow cells to attach to the wells, followed by the transfer of 23 nL compound or DMSO vehicle by a pin tool (Kalypsys). The plates were incubated for 1 hr at 37C and 5% CO2, followed by the addition of 5 uL of 2X Mito-MPS dye (BD Biosciences) into each well using Flying Reagent Dispenser (Aurora Discovery) and then following 30 min incubation at 37C. Fluorescence intensity (490nm excitation and 535nm emission for monomers; and 540nm excitation and 590nm emissions for aggregates) was measured using an Envision plate reader.
In the case of `Cc1cc(Cl)ccc1O`, the “ratio change, negative = depolarisation” value is -17.9%.

Turning to `CC(C)OS(C)(=O)=O`, the “ratio change, negative = depolarisation” value was -0.555%.

As for `Nc1ccc(Oc2ccc(N)cc2)cc1`, the “ratio change, negative = depolarisation” value was -12.2%. Same read-out and setting: to `NC1CCC(CC2CCC(N)CC2)CC1` (stereo not given) belongs 6.03%; to `ClCCOCCCl`, 1.24%; to `c1ccc(NNc2ccccc2)cc1`, 2.09%. Still for that read-out and setting: the figure for `CCN(CC)N=O` is 0.322%; for `O=C(O)c1cc(Cl)ccc1Cl` it is -3.74%. Take `N#C/C=C/C#N`: the “ratio change, negative = depolarisation” value was -8.52%. `ClCC(Br)CBr` (stereo not given): the “ratio change, negative = depolarisation” value was 1.06%. On to `c1ccc2c(c1)CCNC2`, for which the “ratio change, negative = depolarisation” value is 0.652%. The same measure, in the same setting: to `CNC(=O)O/N=C/C(C)(C)S(C)=O` (stereo not given) belongs -0.482%. On the same count and under the same terms, the figure for `CCC[N+](=O)[O-]` is 3%; for `ClC=CCl` it is 1.94%.

In the case of `CCCBr`, the “ratio change, negative = depolarisation” value was 2.99%. Still for that read-out and setting: to `[N-]=[N+]=[N-]` belongs 1.4%; to `OCCCCO`, 9.69%.

Take `Nc1cc(Cl)cc(Cl)c1`: the “ratio change, negative = depolarisation” value was -1.68%. Same read-out and setting: to `CCCCOC(C)=O` belongs 8.48%; to `Cc1cc(-c2cc(C)c(N)c(C)c2)cc(C)c1N`, -4.16%.

As to `O=S(=O)(O)F`, the “ratio change, negative = depolarisation” value is 1.88%. On the same count and under the same terms, to `C=CCCC#N` belongs 0.355%; to `O=[N+]([O-])c1ccccc1-c1ccccc1`, 4.53%.

For `O=[N+]([O-])c1ccc(O)c([N+](=O)[O-])c1`, the Potency is 21.1 µM (active). Regarding `CN(C)N=O`, the “ratio change, negative = depolarisation” value is -1.81%. As for `CC(=O)[O-].CC(=O)[O-].CC(=O)[O-].[Cr+3]`, the “ratio change, negative = depolarisation” value is 2.62%. Turning to `Clc1ccc(Cl)c(Cl)c1`, the “ratio change, negative = depolarisation” value is -16.3%. Turning to `CC(Cl)CCl` (stereo not given), the “ratio change, negative = depolarisation” value is -2.5%. Consider `FC(Cl)(Cl)Cl`, for which the “ratio change, negative = depolarisation” value was 5.91%. Still for that read-out and setting: to `c1ccc(OCC2CO2)cc1` (stereo not given) belongs 0.133%; to `O=C(O)C(Cl)Br` (stereo not given), 0.662%; to `OCC(Cl)CCl` (stereo not given), 0.298%. The same measure, in the same setting: the figure for `CCCCOC(=O)c1ccccc1N` is -14.6%. The same measure, in the same setting: to `Nc1cccc2ccccc12` belongs -6.13%. Take `C=CC#N`: the “ratio change, negative = depolarisation” value was -2.64%. Same read-out and setting: the figure for `C(CCOCC1CO1)COCC1CO1` (stereo not given) is -0.274%. On the same count and under the same terms, to `CCOC(=O)CC(SP(=O)(OC)OC)C(=O)OCC` (stereo not given) belongs 1.12%; to `Nc1cc(Cl)ccc1Cl`, -1.81%; to `CCNCC`, 5.29%. The same measure, in the same setting: to `BrCC(Br)C1CCC(Br)C(Br)C1` (stereo not given) belongs -19.8%.
